PubChem BioAssay (Tox21)
Inconclusive results are not listed. Calls of active or inactive are those of the source. Unless noted, the call rests on the fitted dose curve; in most records, active means well fitted curve in the direction sought with a large enough effect in the repeat runs; inconclusive means weak or mixed curves; inactive means no such curve, though single readings can be large; an effect the other way counts as inactive or inconclusive. Positions of bridges follow the written chain, without caps; N, C: chain ends. Non-standard residues stand in square brackets, D forms with d. Residues, ends and D or L forms follow the SMILES beside them. *: point of attachment. Dab(CH2SO3H) = N[C@@H](CCNCS(=O)(=O)O)C(=O)O; X3 = CC[C@@H](C)CCCCC(=O)*; Dab = NCC[C@H](N)C(=O)O

How the values were obtained:
[1] = qHTS assay for small molecule agonists of the p53 signaling pathway (AID 651631; calls by dose curve; further: nearly all actives have a fitted effect of over 15% in size)
Outline: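 p53RE-bla HCT-116 cells; compounds 16 h, 37 °C; LiveBLAzer B/G FRET substrate 2 h RT; fluorescence intensity read-out, qHTS format.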

[2] = qHTS assay for small molecules that induce genotoxicity in human embryonic kidney cells expressing luciferase-tagged ATAD5 (AID 651632); further: nearly all actives have a fitted effect of over 15% in size
Outline: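 Luminescence read-out: after 16 hr compound exposure at 37C, ATAD5-luciferase HEK293T cells received Amplite, 30 min RT, then CCD imaging. A rise in signal marks genotoxic stress.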

[3] = qHTS assay for small molecule agonists of the p53 signaling pathway - cell viability (AID 651633; calls by dose curve;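 further: p53RE-bla HCT reporter cells with a stable beta-lactamase p53 reporter; nearly all actives have a fitted effect of over 30% in size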)
Outline: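 p53RE-bla cells were treated with compound for 16 hours at 37 C. Cytotoxicity was then measured as CellTiter-Glo luminescence after 30 min at room temperature.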

[4] = qHTS assay for small molecules that induce genotoxicity in human embryonic kidney cells expressing luciferase-tagged ATAD5 - cell viability (AID 651634; calls by dose curve; further: nearly all actives have a fitted effect of over 25% in size)
Outline: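 HEK293T ATAD5-luc cells, 2,000/well; compound 15.5 hr, 37C/5% CO2; CellTiter-Fluor 30 min, 37C; fluorescence read.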

[5] = qHTS assay for small molecule disruptors of the mitochondrial membrane potential - cell viability (AID 720634; calls by dose curve;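 further: human HepG2 liver cancer cells; nearly all actives have a fitted effect of over 20% in size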)
Outline: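 Luminescence from CellTiter-Glo (ATP content) gave viability in HepG2 cells, read in the same wells as the MMP dye assay after 1 hr compound exposure at 37 C.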

[6] = qHTS assay for small molecule disruptors of the mitochondrial membrane potential (AID 720635)
Outline: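 HepG2 cells exposed to compound 1 hr at 37C, then Mito-MPS dye 30 min. Ratio read of aggregate (540/590 nm) versus monomer (490/535 nm) fluorescence.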

[7] = qHTS assay to test for compound auto fluorescence at 590 nm (red) in HepG2 cells (AID 720674)
Outline: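 Seeding: 2,000 HepG2 cells/well, MEM/10% FBS, overnight 37 C. Dosing: compound vs DMSO. Incubation: 1 hr, 37 C, 5% CO2. Read: fluorescence 540 ex/590 em, Rose Bengal sodium as red reference.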

[8] = qHTS assay to test for compound auto fluorescence at 535 nm (green) in HepG2 cells (AID 720675)
[9] = qHTS assay to test for compound auto fluorescence at 460 nm (blue) in HEK293 cells (AID 720678)
Outline: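 HEK293, 2,000 cells/well, 10% dialyzed FBS; attach 4-5 hr 37C; pin compound or DMSO; o/n 37C/5% CO2; fluorescence 405/460 nm; triamterene-equivalent units.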

[10] = qHTS assay to test for compound auto fluorescence at 590 nm (red) in HEK293 cells (AID 720679)
Outline: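 Intensity at 540nm excitation and 590nm emission is reported as Rose Bengal sodium-equivalent autofluorescence. Measurements followed overnight exposure (37C, 5% CO2) of HEK293 cells, 2,000 per well, to 23 nL compound.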

[11] = qHTS assay to test for compound auto fluorescence at 535 nm (green) in HEK293 cells (AID 720680)
[12] = qHTS assay to test for compound auto fluorescence at 460 nm (blue) in HEK293 cell free culture (AID 720681)
Outline: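 Compounds were added to cell-free DMEM with 10% FBS and fluorescence read directly. The blue channel used 405 nm excitation and 460 nm emission, with triamterene as the reference fluorophore.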

[13] = qHTS assay to test for compound auto fluorescence at 535 nm (green) in HEK293 cell free culture (AID 720682)
Outline: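 Cell-free medium (DMEM, 10% FBS) receives compound or DMSO by pintool. Plate read directly at Ex 485/Em 535 nm. Signal converted to fluorescein equivalency.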

[14] = qHTS assay to test for compound auto fluorescence at 590 nm (red) in HEK293 cell free culture (AID 720683)
Outline: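 Cell-free wells of DMEM with 10% FBS received compound, and intrinsic fluorescence was read at excitation/emission 540/590 nm. Values expressed as equivalence to Rose Bengal sodium.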

[15] = qHTS assay to test for compound auto fluorescence at 590 nm (red) in HepG2 cell free culture (AID 720684)
Outline: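 Auto fluorescence equivalency versus Rose Bengal sodium, red channel Ex/Em 540/590 nm; compounds in cell-free MEM/10% FBS; DMSO vehicle control.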

[16] = qHTS assay to test for compound auto fluorescence at 460 nm (blue) in HepG2 cell free culture (AID 720685)
Outline: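 Cell-free plates of MEM plus 10% FBS received 23 nL compound or DMSO vehicle; blue-channel (405/460 nm) intensity scored against triamterene as reference fluorophore.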

[17] = qHTS assay to test for compound auto fluorescence at 535 nm (green) in HepG2 cell free culture (AID 720686)
[18] = qHTS assay to test for compound auto fluorescence at 460 nm (blue) in HepG2 cells (AID 720687)
Outline: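 HepG2 cells in MEM with 10% FBS, attached overnight at 37 C, were exposed to compound or DMSO for 1 hr at 37 C, 5% CO2. Blue fluorescence was read at 405/460 nm, with triamterene as reference fluorophore.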

[19] = target: Glucocorticoid receptor (Homo sapiens) (UniProt P04150); assay: qHTS assay to identify small molecule agonists of the glucocorticoid receptor (GR) signaling pathway (AID 720691; active means well fitted activation curve with a large enough effect in the signal ratio in the repeat runs, not every such curve was filed as active; the % refers to the signal ratio); conditions: GR-bla HeLa, beta-lactamase reporter ratio, 18 h; activation: at 62.4 µM (top of the series)
Sequence of Glucocorticoid receptor (Homo sapiens) (P04150 whole entry, looked up): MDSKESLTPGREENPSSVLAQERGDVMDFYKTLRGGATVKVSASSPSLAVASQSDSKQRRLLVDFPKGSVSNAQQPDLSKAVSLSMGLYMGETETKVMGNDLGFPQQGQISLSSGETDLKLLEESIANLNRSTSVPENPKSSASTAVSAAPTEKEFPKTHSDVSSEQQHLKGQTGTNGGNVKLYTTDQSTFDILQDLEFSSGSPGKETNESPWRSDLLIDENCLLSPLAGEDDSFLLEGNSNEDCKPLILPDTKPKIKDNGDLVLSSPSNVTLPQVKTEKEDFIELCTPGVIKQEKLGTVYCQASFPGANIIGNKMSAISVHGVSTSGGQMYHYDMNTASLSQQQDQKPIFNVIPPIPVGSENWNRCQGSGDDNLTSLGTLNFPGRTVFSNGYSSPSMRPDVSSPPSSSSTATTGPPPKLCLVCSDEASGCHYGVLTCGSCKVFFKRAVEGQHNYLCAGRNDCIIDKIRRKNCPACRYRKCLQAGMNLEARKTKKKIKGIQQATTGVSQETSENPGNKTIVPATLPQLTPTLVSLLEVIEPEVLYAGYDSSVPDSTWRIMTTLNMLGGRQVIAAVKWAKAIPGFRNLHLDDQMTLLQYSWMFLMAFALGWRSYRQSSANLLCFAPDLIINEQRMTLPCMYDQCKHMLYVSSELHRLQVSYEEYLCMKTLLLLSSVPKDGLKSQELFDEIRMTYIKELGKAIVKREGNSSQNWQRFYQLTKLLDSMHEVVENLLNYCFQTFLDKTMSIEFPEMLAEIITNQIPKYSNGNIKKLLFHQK
Outline: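 HeLa GR-bla reporter line; cells pre-incubated 4 h, compound in DMSO 18 h at 37 C; LiveBLAzer B/G FRET substrate 2 h RT; fluorescence intensity read-out.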

[20] = target: Glucocorticoid receptor (Homo sapiens) (UniProt P04150); assay: qHTS assay to identify small molecule antagonists of the glucocorticoid receptor (GR) signaling pathway (AID 720692; active means well fitted inhibition curve with a large enough effect in the signal ratio in the repeat runs, not every such curve was filed as active; the % refers to the signal ratio)
Outline: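 Read-out: beta-lactamase FRET substrate fluorescence, 2 h at room temperature, in HeLa cells stably carrying a GRE-driven bla reporter. Compounds were co-incubated with 5 nM dexamethasone agonist (final) for 18 h at 37 C.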

Measured: Potency

CCCCCCOC(=O)c1cccnc1
inactive: all assays above

NCC1CCC(C(=O)O)CC1 (centres undefined)
not listed: [13] | [19] | [20]
inactive: all other assays above

CCCCCCCCCC(=O)NO
not listed: [13] | [19] | [20]
inactive: all other assays above

CC[C@@H](C)CCCCC(=O)N[C@@H](CCNCS(=O)(=O)O)C(=O)N[C@H](C(=O)N[C@@H](CCNCS(=O)(=O)O)C(=O)N[C@H]1CCNC(=O)[C@H]([C@@H](C)O)NC(=O)[C@H](CCNCS(=O)(=O)O)NC(=O)[C@H](CCNCS(=O)(=O)O)NC(=O)[C@H](CC(C)C)NC(=O)[C@@H](CC(C)C)NC(=O)[C@H](CCNCS(=O)(=O)O)NC1=O)[C@@H](C)O (X3-[Dab(CH2SO3H)]T[Dab(CH2SO3H)][Dab][Dab(CH2SO3H)][dL]L[Dab(CH2SO3H)][Dab(CH2SO3H)]T; lactam 4-C)
inactive: all assays above

Cc1ccc(C(C)(C)c2ccc(C)cc2)cc1
inactive: all assays above

Nc1cc(Cl)c(NC2=NCCN2)c(Cl)c1
not listed: [13]
inactive: all other assays above

CSCCC(N)C(=O)O (centres undefined)
inactive: all assays above

C[C@@H]1O[C@@H]1P(=O)(O)O
inactive: all assays above

CC[C@H]1OC(=O)[C@H](C)C(=O)[C@H](C)[C@@H](O[C@@H]2O[C@H](C)C[C@H](N(C)C)[C@H]2O)[C@](C)(OC)C[C@@H](C)C(=O)[C@H](C)[C@H]2N(CCCCn3cnc(-c4cccnc4)c3)C(=O)O[C@]12C
inactive: all assays above

NC(=O)[C@@H]1CCCN1C(=O)[C@H](Cc1cnc[nH]1)NC(=O)[C@@H]1CCC(=O)N1
inactive: all assays above

CC(C)=CCC/C(C)=C/CC/C(C)=C/CC/C=C(\C)CC/C=C(\C)CCC=C(C)C
not listed: [13]
inactive: all other assays above

CC(C)(C)C(=O)OCC(=O)[C@H]1CC[C@H]2[C@@H]3CCC4=CC(=O)CC[C@]4(C)[C@H]3CC[C@]12C
not listed: [13] | [19] | [20]
inactive: all other assays above
